Assay results reported in PubChem BioAssay (NCATS).
Results filed as inconclusive are left out. Activity calls are given as the source filed them. The call rests on the fitted dose curve; in most records, active means well fitted curve in the direction sought with a large enough effect; inconclusive means small, poorly fitted or top-dose-only effect, or another doubt; inactive means no such curve, though single readings can be large; an effect the other way counts as inactive or inconclusive.

Experiments:
[1] = Quantitative High-Throughput drug screen in 47 multiple myeloma cell lines against the NCATS MIPE library collection: KMS26_JCRB cell viability assay (AID 1918975); further: nearly all actives have a fitted effect of over 45% in size
How it was run: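 Myeloma cells (500 per well) were exposed to MIPE 4.0 compounds by pin transfer and incubated 48 hours at 37C, 5% CO2. Viability was read as ATP by CellTiter-Glo luminescence, normalised to DMSO (100%) and media-only (0%) wells.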

[2] = Quantitative High-Throughput drug screen in 47 multiple myeloma cell lines against the NCATS MIPE library collection: MMM1_PLB cell viability assay (AID 1918976); further: nearly all actives have a fitted effect of over 35% in size
How it was run: (§1)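 qHTS format: cells plated (500/well), pin-dosed with MIPE 4.0 compounds, kept 48 h at 37 °C. Readout was CellTiter-Glo luminescence, median RLU.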

[3] = Quantitative High-Throughput drug screen in 47 multiple myeloma cell lines against the NCATS MIPE library collection: MOLP8_DSMZ cell viability assay (AID 1918977); further: nearly all actives have a fitted effect of over 45% in size
How it was run: as §1

[4] = Quantitative High-Throughput drug screen in 47 multiple myeloma cell lines against the NCATS MIPE library collection: NCIH929_DSMZ cell viability assay (AID 1918978); further: nearly all actives have a fitted effect of over 35% in size
How it was run: as §1

[5] = Quantitative High-Throughput drug screen in 47 multiple myeloma cell lines against the NCATS MIPE library collection: MM1S_ATCC cell viability assay (AID 1918980); further: nearly all actives have a fitted effect of over 45% in size
How it was run: as §1

[6] = Quantitative High-Throughput drug screen in 47 multiple myeloma cell lines against the NCATS MIPE library collection: MM1R_ATCC cell viability assay (AID 1918981); further: nearly all actives have a fitted effect of over 35% in size
How it was run: as §1

[7] = Quantitative High-Throughput drug screen in 47 multiple myeloma cell lines against the NCATS MIPE library collection: LP1_DSMZ cell viability assay (AID 1918982); further: nearly all actives have a fitted effect of over 35% in size
How it was run: as §1

[8] = Quantitative High-Throughput drug screen in 47 multiple myeloma cell lines against the NCATS MIPE library collection: KMS28PE_JCRB cell viability assay (AID 1918983); further: nearly all actives have a fitted effect of over 35% in size
How it was run: as §1

[9] = Quantitative High-Throughput drug screen in 47 multiple myeloma cell lines against the NCATS MIPE library collection: L363_DSMZ cell viability assay (AID 1918984); further: nearly all actives have a fitted effect of over 40% in size
How it was run: as §1

[10] = Quantitative High-Throughput drug screen in 47 multiple myeloma cell lines against the NCATS MIPE library collection: KMS34_JCRB cell viability assay (AID 1918985); further: nearly all actives have a fitted effect of over 40% in size
How it was run: as §1

[11] = Quantitative High-Throughput drug screen in 47 multiple myeloma cell lines against the NCATS MIPE library collection: OCIMY7_PLB cell viability assay (AID 1918987); further: nearly all actives have a fitted effect of over 65% in size
How it was run: as §1

[12] = Quantitative High-Throughput drug screen in 47 multiple myeloma cell lines against the NCATS MIPE library collection: OCIMY5_PLB cell viability assay (AID 1918988); further: nearly all actives have a fitted effect of over 65% in size
How it was run: as §1

[13] = Quantitative High-Throughput drug screen in 47 multiple myeloma cell lines against the NCATS MIPE library collection: OPM1_PLB cell viability assay (AID 1918989); further: nearly all actives have a fitted effect of over 40% in size
How it was run: as §1

[14] = Quantitative High-Throughput drug screen in 47 multiple myeloma cell lines against the NCATS MIPE library collection: SKMM1_PLB cell viability assay (AID 1919863); details: SKMM1 myeloma viability, CellTiter-Glo ATP, 48 h; viability: stronger effect = lower value; further: nearly all actives have a fitted effect of over 35% in size
How it was run: as §1

[15] = Quantitative High-Throughput drug screen in 47 multiple myeloma cell lines against the NCATS MIPE library collection: U266_ATCC cell viability assay (AID 1919864); further: nearly all actives have a fitted effect of over 35% in size
How it was run: as §1

[16] = Quantitative High-Throughput drug screen in 47 multiple myeloma cell lines against the NCATS MIPE library collection: OCIMY1_PLB cell viability assay (AID 1918979); further: nearly all actives have a fitted effect of over 35% in size
How it was run: as §1

[17] = Quantitative High-Throughput drug screen in 47 multiple myeloma cell lines against the NCATS MIPE library collection: KMS21BM_JCRB cell viability assay (AID 1918974); details: ATP luminescence, 48 h; viability: at 45.8 µM (top of the series) unless noted
How it was run: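 Viability readout: CellTiter-Glo luminescence following 5 min room-temperature incubation with reagent. Prior exposure: 48 h, 37C, humidified 5% CO2, 500 cells per well.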

[18] = Quantitative High-Throughput drug screen in 47 multiple myeloma cell lines against the NCATS MIPE library collection: XG6_PLB cell viability assay (AID 1919865); further: nearly all actives have a fitted effect of over 40% in size
How it was run: as §1

[19] = Quantitative High-Throughput drug screen in 47 multiple myeloma cell lines against the NCATS MIPE library collection: XG1_PLB cell viability assay (AID 1919866); further: nearly all actives have a fitted effect of over 35% in size
How it was run: as §1
Potency means the concentration at half of the fitted maximal effect.

O=C(Cc1ccc(-c2ccc(OCCN3CCOCC3)cc2)cn1)NCc1ccccc1
active: Potency [1] 0.0833 µM | Potency [2] 14.8 µM | Potency [3] 0.0833 µM | Potency [4] 0.0935 µM | Potency [5] 0.132 µM | Potency [6] 0.187 µM | Potency [7] 0.0418 µM | Potency [8] 0.0469 µM | Potency [9] 0.0148 µM | Potency [10] 0.0148 µM | Potency [11] 0.001 µM | Potency [12] 0.0118 µM | Potency [13] 0.0296 µM | Potency [14] 0.0166 µM | Potency [15] 0.0935 µM

CCN1CCN(Cc2ccc(-c3cc4c(N[C@H](C)c5ccccc5)ncnc4[nH]3)cc2)CC1
inactive: Potency [11]
active: Potency [1] 0.935 µM | Potency [2] 18.7 µM | Potency [16] 3.32 µM | Potency [9] 0.0235 µM | Potency [13] 0.372 µM | Potency [15] 0.166 µM

CC(C)(C)c1cc(NC(=O)Nc2ccc(-c3cn4c(n3)sc3cc(OCCN5CCOCC5)ccc34)cc2)no1
active: Potency [1] 18.7 µM | Potency [12] 9.35 µM | Potency [18] 0.418 µM
inactive: Potency [17] | Potency [4] | Potency [5] | Potency [9] | Potency [11]

O=C1CCC[C@@H]2[C@H]3CCC[N+]4([O-])CCC[C@@H](CN12)[C@@H]34 (stereo not given in full)
active: viability [17] 154%
inactive: Potency [16] | Potency [7] | Potency [8] | Potency [9] | Potency [10] | Potency [13] | Potency [19]

CC(=O)OCC(=O)[C@@]1(O)[C@H](C)C[C@H]2[C@@H]3C=C(C)C4=Cc5c(cnn5-c5ccccc5)C[C@]4(C)[C@@H]3[C@@H](O)C[C@@]21C
active: Potency [1] 10.5 µM | Potency [2] 16.6 µM | Potency [4] 8.33 µM | Potency [16] 9.35 µM | Potency [9] 0.0469 µM | Potency [10] 8.33 µM | Potency [11] 7.43 µM | Potency [12] 7.43 µM | Potency [13] 9.35 µM | Potency [14] 18.7 µM | Potency [15] 7.43 µM | Potency [18] 4.18 µM | Potency [19] 5.26 µM

O=C(O)C1(Cc2cccc(Nc3nccs3)n2)CCC(Oc2cccc(Cl)c2F)CC1 (stereo not given)
active: Potency [17] 0.0235 µM | Potency [5] 0.332 µM | Potency [11] 0.296 µM | Potency [12] 0.662 µM | Potency [13] 0.332 µM | Potency [18] 0.209 µM | Potency [19] 0.0526 µM
inactive: Potency [4] | Potency [16] | Potency [15]

Cc1ccc2nc(NC(=O)CSc3nc4c(c(=O)n3-c3ccccc3)SCC4)sc2c1
active: Potency [17] 11.8 µM | Potency [1] 23.5 µM | Potency [5] 13.2 µM | Potency [6] 16.6 µM | Potency [7] 8.33 µM | Potency [8] 23.5 µM | Potency [9] 11.8 µM | Potency [12] 7.43 µM | Potency [13] 16.6 µM | Potency [14] 11.8 µM | Potency [15] 20.9 µM | Potency [18] 14.8 µM

C[C@@H]1COC(Nc2ccc3ncnc(Nc4ccc(OCc5nccs5)c(Cl)c4)c3c2)=N1
active: Potency [1] 20.9 µM | Potency [2] 23.5 µM | Potency [4] 3.32 µM | Potency [7] 26.4 µM | Potency [9] 9.35 µM | Potency [12] 2.96 µM | Potency [13] 16.6 µM | Potency [15] 18.7 µM | Potency [18] 0.0372 µM | Potency [19] 0.105 µM

C[C@@H](Oc1cc(-n2cnc3ccc(CN4CCN(C)CC4)cc32)sc1C(N)=O)c1ccccc1C(F)(F)F
active: Potency [1] 5.26 µM | Potency [2] 16.6 µM | Potency [4] 20.9 µM | Potency [5] 2.35 µM | Potency [6] 0.059 µM | Potency [9] 0.0118 µM | Potency [10] 0.0418 µM | Potency [12] 0.0469 µM | Potency [15] 16.6 µM | Potency [19] 0.0148 µM

COc1ccc(C(=O)CC2(O)C(=O)Nc3c(Cl)ccc(Cl)c32)cc1 (stereo not given)
active: Potency [1] 2.96 µM | Potency [2] 14.8 µM | Potency [4] 18.7 µM | Potency [5] 18.7 µM | Potency [6] 5.26 µM | Potency [8] 3.72 µM | Potency [9] 1.66 µM | Potency [10] 2.96 µM | Potency [11] 0.526 µM | Potency [12] 1.87 µM | Potency [13] 9.35 µM | Potency [14] 1.18 µM | Potency [18] 0.833 µM | Potency [19] 0.833 µM

COc1cc(-c2nn(C3CCC(N4CCN(C(C)=O)CC4)CC3)c3ncnc(N)c23)ccc1NC(=O)c1cc2ccccc2n1C (stereo not given)
active: Potency [1] 14.8 µM | Potency [2] 16.6 µM | Potency [3] 10.5 µM | Potency [16] 7.43 µM | Potency [5] 5.9 µM | Potency [6] 5.9 µM | Potency [8] 14.8 µM | Potency [10] 6.62 µM | Potency [12] 1.87 µM | Potency [13] 2.64 µM | Potency [14] 14.8 µM | Potency [18] 1.66 µM | Potency [19] 0.332 µM

CC[C@H](CO)Nc1nc(NCc2ccccc2)c2ncn(C(C)C)c2n1
active: Potency [17] 4.18 µM | Potency [1] 33.2 µM | Potency [4] 10.5 µM | Potency [6] 26.4 µM | Potency [7] 26.4 µM | Potency [10] 26.4 µM | Potency [11] 16.6 µM | Potency [12] 18.7 µM | Potency [13] 23.5 µM | Potency [15] 23.5 µM | Potency [18] 14.8 µM | Potency [19] 16.6 µM

CCC[C@H](NC(=O)C(C#N)=Cc1cccc(Br)n1)c1ccccc1
active: Potency [1] 1.48 µM | Potency [2] 2.96 µM | Potency [3] 1.48 µM | Potency [4] 1.05 µM | Potency [16] 6.62 µM | Potency [5] 7.43 µM | Potency [6] 1.66 µM | Potency [7] 5.26 µM | Potency [8] 2.96 µM | Potency [9] 7.43 µM | Potency [10] 4.69 µM | Potency [11] 0.526 µM | Potency [12] 2.09 µM | Potency [13] 0.935 µM | Potency [14] 2.96 µM | Potency [15] 5.9 µM | Potency [18] 2.35 µM | Potency [19] 1.66 µM
